# The list is not random: actives were taken first. Their share in the collection is about 11%.
# PI5P4K alpha inh: qHTS for Inhibitors of phosphatidylinositol 5-phosphate 4-kinase (PI5P4K); AID 652105, 2013; PI5P4Kalpha enzyme, ADP-Glo luminescence, 60 min; hits give low values; Phosphatidylinositol 5-phosphate 4-kinase type-2 alpha (Homo sapiens), P48426; max response, %; hit rate 1.2% among 330,000; active = max response of -50% or lower; inconclusive = between -30% and -50%; inactive = -30% or higher; note: value at the top dose of about 77 µM; % is set by controls: 0 for no effect and ±100 for the full control effect
#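 ADP-Glo luminescence end-point read after a 60 min room-temperature kinase reaction of PI5P4Kalpha plus substrate, initiated with ATP at 5 microM final. Buffer: 0.038 M HEPES pH 7.4, EGTA, 0.1% CHAPS, 5% DMSO.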
# L3MBTL1 inh: qHTS Assay for the Inhibitors of L3MBTL1. AlphaScreen L3MBTL1–H3K9me1 peptide binding. Potency, µM (titrated, usually from 57.1 µM), without a hit: at the highest dose activity, negative = inhibition, usual class: inhibitors. hit rate 0.66% among 230,000. AID 485360, 2010; note: potency is the fitted concentration of half-maximal effect; % is set by controls: 0 for no effect and ±100 for the full control effect; nearly all actives have a fitted effect of over 60% in size
#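 Read-out is AlphaScreen signal from streptavidin donor and nickel chelate acceptor beads (10 ug/mL final each) bridging L3MBTL1 (50 nM) and biotinylated K9-monomethylated H3(1-15) peptide (75 nM), after 30 min compound exposure at room temperature.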
# HP1b chromo inh: HTS for Inhibitors of HP1-beta Chromodomain Interactions with Methylated Histone Tails | Chromobox protein homolog 1 (Homo sapiens), P83916 | AlphaScreen HP1-beta / biotin-H3K9me3 peptide binding | Potency, µM (highest dose often 114 µM), for inactives: top-dose activity change, negative = inhibition, most hits filed as inhibitors | hit rate 0.56% among 390,000; note: potency is the fitted concentration of half-maximal effect; nearly all actives have a fitted effect of over 70% in size
# Target sequence (P83916 whole entry, looked up): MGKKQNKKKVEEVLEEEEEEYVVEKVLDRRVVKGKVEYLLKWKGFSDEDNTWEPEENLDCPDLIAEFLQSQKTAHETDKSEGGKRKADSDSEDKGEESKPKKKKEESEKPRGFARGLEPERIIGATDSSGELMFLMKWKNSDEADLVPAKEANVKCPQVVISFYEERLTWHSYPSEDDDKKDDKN
#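 Compound inhibition of the preformed complex between 50 nM HP1-beta and 50 nM biotinylated H3K9me3 peptide was read by AlphaScreen. Buffer was PBS pH 7.4 with 0.01% Tween-20. Incubations ran 30 min at room temperature, with 10 ug/mL donor/acceptor beads.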
# BAZ2B inh: qHTS Assay for Inhibitors of BAZ2B; Bromodomain adjacent to zinc finger domain protein 2B (Homo sapiens), Q9UIF8; AlphaScreen BAZ2B-H3K14Ac peptide displacement; Potency, µM (highest dose often 114 µM), inactives show at the top dose activity change, negative = inhibition, usual class: inhibitors; hit rate 4.4% among 360,000; AID 504333, 2011; note: potency is the fitted concentration of half-maximal effect; % is set by controls: 0 for no effect and ±100 for the full control effect; nearly all actives have a fitted effect of over 60% in size
#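 Compounds, titrated to a top concentration of 110 uM, were incubated 30 min at room temperature with preformed BAZ2B/acetyl-K14 H3 peptide complex (50 nM each). Proximity signal was measured by AlphaScreen after 20 min with beads.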
# JMJD2A Tudor: qHTS Assay for Inhibitors of JMJD2A-Tudor Domain | Lysine-specific demethylase 4A (Homo sapiens), O75164 | AlphaScreen JMJD2A-Tudor / H3K4me3 peptide binding | Potency, µM (doses to about 114 µM), for the others: at the top dose activity change, negative = inhibition, hits mostly inhibitors | hit rate 4.4% among 390,000; note: potency is the fitted concentration of half-maximal effect; % is set by controls: 0 for no effect and ±100 for the full control effect; nearly all actives have a fitted effect of over 50% in size
# G9a inh: qHTS Assay for Inhibitors of Histone Lysine Methyltransferase G9a. Histone-lysine N-methyltransferase EHMT2 (Homo sapiens), Q96KQ7. G9a H3K9 monomethylation, AlphaScreen, 2 h. Potency, µM (doses to about 102 µM), for the others: at the top dose activity, negative = inhibition, usual class: inhibitors. hit rate 8.8% among 350,000. AID 504332, 2011; note: potency is the fitted concentration of half-maximal effect; % is set by controls: 0 for no effect and ±100 for the full control effect; nearly all actives have a fitted effect of over 75% in size
# Target sequence (Q96KQ7 913-1193 limits assumed): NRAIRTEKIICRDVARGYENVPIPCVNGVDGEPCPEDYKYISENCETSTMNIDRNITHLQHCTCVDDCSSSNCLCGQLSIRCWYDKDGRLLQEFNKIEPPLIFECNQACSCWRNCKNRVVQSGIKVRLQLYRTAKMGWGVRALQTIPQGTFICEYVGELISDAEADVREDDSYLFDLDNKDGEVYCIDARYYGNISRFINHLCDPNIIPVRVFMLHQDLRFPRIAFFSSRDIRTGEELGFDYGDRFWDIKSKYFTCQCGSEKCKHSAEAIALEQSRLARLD
#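 G9a (20 nM) was preincubated 15 min with compound, then reacted 2 h at room temperature with 500 nM biotin-H3K9 peptide and 20 µM SAM. Monomethyl-H3K9 detected by AlphaScreen using anti-H3K9me1 antibody.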
# * hit, by the source's call; ? = inconclusive; · = no result given; [ ] = remark or other dose. Unless noted, calls come from the whole dose curve; as a rule, active = well fitted inhibition curve with a large enough effect; inconclusive = small, poorly fitted or top-dose-only effect; inactive = no such curve, though single readings can be large or run the other way.
SMILES,PI5P4K alpha inh,L3MBTL1 inh,HP1b chromo inh,BAZ2B inh,JMJD2A Tudor,G9a inh
COc1ccccc1CNC(=O)C1(c2cccs2)CCOCC1,·,·,33%,-2%,-11%,3%[59 µM]
Cc1ccc(NC(=O)Cn2cnc3c(oc4ccccc43)c2=O)cc1Cl,·,·,3%,?,-34%,?
Cc1cc(C)n2nc(SCC(=O)c3cc(C)n(-c4cc(C)on4)c3C)nc2n1,·,-6%,4%,?,-15%,50µM*
O=C(Nc1cc([N+](=O)[O-])ccc1O)c1cccc(C(=O)Nc2cc([N+](=O)[O-])ccc2O)c1,-24,-6%,-24%,50µM*,?,-12%[59 µM]
O=[N+]([O-])c1ccc(Nc2ccccc2O)c2nonc12,-11,?,?,?,50µM*,?
CC(=O)N1CCOc2cc(S(=O)(=O)Nc3cccc(C(F)(F)F)c3)c(Cl)cc21,·,8%,61%,2%,-26%,0%[59 µM]
N#Cc1c(NC(=O)c2cc(-n3cnnc3)ccc2Cl)sc2c1CCCC2,-5,3%,0%,-26%,-32%,11µM*
O=C(CN1CCN(CC(=O)Nc2ccccc2F)CC1)Nc1ccc2c(c1)OCCO2,4,14%,20%,-16%,-10%,35µM*
O=S(=O)(c1cccc2c(S(=O)(=O)N3CCCC3)cccc12)N1CCCC1,-4,-2%,35%,2%,14%,16%[12.7 µM]
Cc1ccc(Nc2ncc3c(=O)[nH][nH]c(=O)c3n2)cc1,-61*,·,28%,·,-35%,·
Cc1onc(-c2ccccc2Cl)c1C(=O)Oc1cc(F)cc(F)c1,·,·,72%,121%,59%,46%[59 µM]
Cc1csc(NC(=O)c2nc3nc(C)cc(C)n3n2)n1,-4,5%,4%,?,79µM*,?
COc1ccc(C(C#N)=Cc2ccccc2OC)cc1,-6,·,·,·,·,·
COc1ccc(N2CCN(C(=O)C(OC(C)=O)c3ccccc3)CC2)cc1 (stereo not given),-1,-24%[11.4 µM],17%,-7%,-3%[57.1 µM],8.9µM*
COc1ccc(CN2CCN(CCCc3ccccc3)CC2)c(OC)c1,·,·,·,32µM*,·,4µM*
CCCCN(C)CCNC(=O)C1CCN(c2nc3ccc(CC)cc3s2)CC1,·,·,2%,-11%,-27%,-42%[59 µM]
Cc1nn(C)c2c1c(-c1ccccc1)cc(=O)n2Cc1ccccc1C#N,·,·,167%,2%,11%,-19%[59 µM]
COc1ccc(NC(=O)CSC2=Nc3ccccc3C3=NC(CC(=O)NCCc4ccccc4)C(=O)N23)cc1 (stereo not given),·,·,15%,-17%,?,9%[59 µM]
COc1ccccc1OCCOCCOc1ccc(C)cc1[N+](=O)[O-],-2,-1%,29%,5%,-19%,3%[59 µM]
C=CCC(CC=C)(CNC(=O)C(=O)Nc1ccc(Br)cc1)c1ccc(OC)c(OC)c1,·,·,8%,3%,-16%,9%[59 µM]
CCOC(=O)c1ccc(N2C(=O)c3[nH]nc(-c4ccccc4)c3C2c2cccs2)cc1 (stereo not given),·,·,12%,·,?,-15%[59 µM]
Cc1cccc(NNC(=S)Nc2ccccc2)c1,-1,·,·,·,·,·

# From PubChem BioAssay
